This passage reports GFP response, % of DMSO results from PubChem BioAssay.

The test is described as follows: AGP1-GFP expression modulators, hit retest, confirmation, cell-based, flow cytometry, S. cerevisiae, cherry picks (AID 2273).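 Also: median GFP channel fluorescence over the whole cell population gate.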 The conditions noted are these: S. cerevisiae AGP1-GFP strain, 3 h, at 10 µM. (Flow cytometry measures light scatter and fluorescence of single cells or particles in a stream.)

Several values for one entry are separate records, joined by “and”; a condition that tells them apart may be missing. Equal entries are not always repeated. A number with no mark means an inactive call.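 The calls were made as follows: active = GFP response above 150% of the DMSO level; inconclusive = fewer than 70 events counted for a yeast strain; inactive = the rest.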

Turning to `COc1cc(/C=C/C(=O)CC(=O)/C=C/c2ccc(O)c(OC)c2)ccc1O`, the GFP response, % of DMSO was 98.7%.
For the compound `Nc1[nH]c(=O)ncc1F`, the GFP response, % of DMSO was 78.5%.
With `CC(=O)[C@H]1CC[C@H]2[C@@H]3CCC4=CC(=O)CC[C@]4(C)[C@H]3[C@H](O)C[C@]12C`, the GFP response, % of DMSO was 100%.
With `C[C@]12CC[C@@H]3c4ccc(O)cc4C(=O)C[C@H]3[C@@H]1CC[C@@H]2O`, the GFP response, % of DMSO is 97.2%.
Then `O=C(O)Cc1ccc(-c2ccccc2)cc1`, with 100%; and `CC(=O)O[C@]1(C(C)=O)CC[C@H]2[C@@H]3C[C@H](C)C4=CC(=O)CC[C@]4(C)[C@H]3CC[C@@]21C`, with 97.1%.
Regarding `CC(=O)[C@@]1(O)CC[C@H]2[C@@H]3C[C@H](C)C4=CC(=O)CC[C@]4(C)[C@H]3CC[C@@]21C`, the GFP response, % of DMSO was 93.3%.
Then `CCCCN(CCCC)CCCOC(=O)c1ccc(N)cc1`, with 94.5%.
The figure for `C#C[C@]1(O)CC[C@H]2[C@@H]3CCC4=CC(=O)CC[C@@H]4[C@H]3CC[C@@]21CC` is 95.7%; for `O=C(/C=C/c1ccccc1)c1ccccc1` it is 99.7%.
The figure for `N=c1nc(N2CCCCC2)cc(N)n1O` is 98.9%.
As to `CNCCC(Oc1ccc(C(F)(F)F)cc1)c1ccccc1` (stereo not drawn), the GFP response, % of DMSO is 97.4%.
With `c1cnc2c(c1)ccc1cccnc12`, the GFP response, % of DMSO was 102%.
Then `c1ccc2c(c1)CCOC2CNCCCN1CCCCC1` (stereo not drawn), with 98.5%.
The figure for `CN1CCN2c3ccccc3Cc3ccccc3C2C1` (stereo not drawn) is 97.6%.
Turning to `CN/C(=C/[N+](=O)[O-])NCCSCc1ccc(CN(C)C)o1`, the GFP response, % of DMSO is 99.3%.
Consider `CC(=O)c1ccc(CCCCCCCCCC(=O)O)s1`, for which the GFP response, % of DMSO is 95.2%.
Turning to `Cc1ccc2[nH]c3c(c2c1)CCNC3=O`, the GFP response, % of DMSO was 95%.
As to `C[C@]12C[C@H](O)[C@H]3[C@@H](CCC4=CC(=O)CC[C@@]43C)[C@@H]1CC[C@@H]2C(=O)CO`, the GFP response, % of DMSO was 96.4%.
As to `C[C@]12CCC(=O)C=C1CC[C@@H]1[C@@H]2[C@@H](O)C[C@@]2(C)[C@H]1CC[C@]2(O)C(=O)COC(=O)CCC(=O)O`, the GFP response, % of DMSO was 98.9% and 99.3%.
Then `O=C(NCCN1CCN(c2ccccc2)CC1)c1cccc(Br)c1`, with 100%; and `CCOc1cc(C=O)ccc1OCCSc1ccc(C)cc1`, with 94.9%.
For `CC(=O)Nc1ccc(S(=O)(=O)c2ccc(N)cc2)cc1`, the GFP response, % of DMSO is 105%.
